Bioassay records as filed in PubChem.
Rows were chosen to be rich in hits. Some 7.8% of all compounds tested hit in one or more screens of this group.
Marburg entry inh: qHTS for inhibitors of binding or entry into cells for Marburg Virus. Marburg virus pseudotyped entry inhibition, cell reporter. Potency, µM (top dose mostly 37.8 µM), most hits filed as inhibitors. hit rate 1.8% among 300,000. AID 540276, 2011; calls by dose curve; tested in HEK293 cells
HCV inh: qHTS Assay for Inhibitors of Hepatitis C Virus (HCV) | Huh7.5.1 HCVcc-Cre infection, luciferase reporter, 44 h | Potency, µM (titrated, usually from 41.8 µM), actives largely listed as inhibitors | hit rate 3.4% among 340,000; active means well fitted inhibition curve with a large enough effect; inconclusive means small, poorly fitted or top-dose-only effect, or another doubt; inactive means no such curve, though single readings can be large or run the other way
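Luciferase read-out (15 sec integration) after a 15 min room-temperature substrate step quantifies HCVcc-Cre infection. Cells, 1,000 per well, had compound added 4 h post-plating, then virus at ~0.5 moi, and were cultured 44 h.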
HCMV inh: qHTS Assay for inhibitors of the human cytomegalovirus (HCMV); HFF cells, HCMV-luciferase reporter, 72 h; active compounds read low; AID 1259415, 2018; hit rate 4.5% among 410,000; activity change, negative = inhibition, % at 57.5 µM; in the data active means activity change below about -60%; inconclusive means no clear call, values can overlap the other calls; inactive means above about -39%
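Compounds were evaluated in HFFs infected with an HCMV luciferase reporter virus (MOI 1 PFU/cell). Luciferase in lysates collected 72 h post infection served as the replication measure.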
LASV entry inh: qHTS for Inhibitors of binding or entry into cells for Lassa Virus | Potency, µM (series often up to 37.9 µM), hits mostly inhibitors | Lassa virus pseudotype entry inhibition, cell reporter | AID 540256, 2011 | hit rate 1.2% among 300,000; calls by dose curve; tested in HEK293 cells; further: nearly all actives have a fitted effect of over 50% in size
VACV Venus inh: qHTS for Stage-Specific Inhibitors of Vaccinia Orthopoxvirus: Venus Reporter Primary qHTS. hit rate 0.46% among 330,000. Potency, µM (top dose mostly 36.5 µM), usual class: inhibitors. Vaccinia virus Venus reporter expression, fluorescence. AID 720580, 2013; calls by dose curve; tested in A549 cells; further: nearly all actives have a fitted effect of over 30% in size
VACV mCherry inh: qHTS for Stage-Specific Inhibitors of Vaccinia Orthopoxvirus: mCherry Reporter Primary qHTS. Potency, µM (doses to about 36.5 µM), most hits filed as inhibitors. hit rate 0.63% among 310,000. Vaccinia virus mCherry reporter infection, fluorescence; calls by dose curve; tested in A549 cells; further: nearly all actives have a fitted effect of over 35% in size
Large screens that a line does not name were inactive.

CCC(=O)Nc1c(C(=O)Nc2cccc(OC)c2)oc2ccccc12	none (no result: VACV Venus inh, VACV mCherry inh)
Cc1ccccc1-c1nc(CN2CCC(C(=O)NC3CCCCC3)CC2)c(C)o1	none
CCOC(=O)Cc1csc(NC(=O)Nc2ccc(OC(F)(F)F)cc2)n1	Marburg entry inh inconclusive, HCV inh 10µM, LASV entry inh inconclusive
Cc1cc(Nc2ccccc2)nc(NCc2ccccc2)n1	Marburg entry inh inconclusive, HCV inh inconclusive, HCMV inh -66, LASV entry inh inconclusive, VACV Venus inh inconclusive
Cc1cccc(CNC(=O)CCn2c(=O)c3cccn3c3ccc(F)cc32)c1	HCMV inh -85 (no result: Marburg entry inh, HCV inh)
Cn1ncnc2c(=O)n(C)c(=O)nc1-2	HCV inh 0.5µM (no result: Marburg entry inh, HCMV inh, LASV entry inh, VACV Venus inh, VACV mCherry inh)
O=C(OCn1ncc(Br)c(Br)c1=O)c1ccccc1Cl	Marburg entry inh 10µM, HCV inh inconclusive, LASV entry inh 11.2µM, VACV Venus inh inconclusive, VACV mCherry inh inconclusive (no result: HCMV inh)
Cc1ccccc1C1=NC(C)(CC(=O)Nc2ccc(F)cc2F)ON1C (stereo not drawn)	none (no result: Marburg entry inh, HCV inh, LASV entry inh, VACV Venus inh, VACV mCherry inh)
CCOc1cc(CNCc2ccc(C(=O)O)cc2)ccc1OC	Marburg entry inh inconclusive
Cc1nc2ccc(NC(=O)c3ccc(S(=O)(=O)N(C)c4ccccc4)cc3)cc2s1	Marburg entry inh inconclusive, HCV inh inconclusive, HCMV inh -82.1, LASV entry inh inconclusive, VACV Venus inh inconclusive, VACV mCherry inh inconclusive
CCCC(=O)N1CCN(c2nc3ccc(Br)cc3s2)CC1	HCV inh 10µM, HCMV inh -68.1 (no result: Marburg entry inh, LASV entry inh, VACV Venus inh, VACV mCherry inh)
CCCc1ccc(-c2cc(C(=O)N/N=C/c3ccc([N+](=O)[O-])o3)c3ccccc3n2)cc1	Marburg entry inh 7.1µM, HCV inh 10µM, HCMV inh inconclusive, LASV entry inh 5.6µM, VACV Venus inh inconclusive, VACV mCherry inh inconclusive
CC(=O)c1c(C)[nH]c(C(=O)NCc2ccccc2Cl)c1C	HCV inh 13µM (no result: VACV Venus inh, VACV mCherry inh)
O=c1c2ccccc2nc(-c2ccco2)n1Cc1ccccc1	none (no result: VACV Venus inh, VACV mCherry inh)
O=c1c2cc(Br)ccc2[nH]c(=S)n1-c1ccccc1	none
O=C(c1cn(-c2ccccc2)nc1-c1ccccc1)N1CCN(c2ccccn2)CC1	Marburg entry inh inconclusive, HCV inh 10µM, LASV entry inh inconclusive (no result: VACV Venus inh, VACV mCherry inh)
COc1ccccc1N1CCN(C(c2cc3cc(C)ccc3[nH]c2=O)c2nnnn2C2CCCC2)CC1 (stereo not drawn)	Marburg entry inh inconclusive, LASV entry inh inconclusive (no result: VACV Venus inh, VACV mCherry inh)
CCOC(=O)c1oc2ccc(Br)cc2c1NC(=O)CN1CCN(C)CC1	Marburg entry inh inconclusive, HCV inh 10µM (no result: VACV mCherry inh)
COc1ccc(NC(=O)COc2ccc(N(C)S(=O)(=O)c3ccc(C)cc3)cc2)cc1	HCV inh inconclusive
CNC(=O)C1CCC(Cn2c(=O)[nH]c3ccsc3c2=O)CC1 (stereo not drawn)	none (no result: Marburg entry inh, HCV inh)
COc1ccc(OCC2c3cc(OC)c(OC)cc3CCN2C(=O)COc2ccc(Cl)cc2Cl)cc1 (stereo not drawn)	HCMV inh inconclusive, LASV entry inh inconclusive (no result: Marburg entry inh, HCV inh)
Cc1cc(=O)n2nc(N(C)CC(=O)NCc3cccc(Br)c3)sc2n1	none (no result: HCV inh)
CCC(C)(C)n1nnnc1C(c1cc2cc3c(cc2[nH]c1=O)OCO3)N1CCCCC1 (stereo not drawn)	none
COC(=O)Cc1csc(Nc2ccc(Cl)cc2)n1	Marburg entry inh inconclusive
COc1ccc(CCNC(=O)C2CCN(Cc3nc(-c4ccccc4C)oc3C)CC2)cc1OC	Marburg entry inh inconclusive, HCV inh 7.94µM (no result: VACV Venus inh, VACV mCherry inh)
CC[N+](C)(C)c1ccc(/C=C/c2ccc3ccccc3n2)cc1	none (no result: Marburg entry inh, HCV inh, HCMV inh, LASV entry inh)
CCOc1cc(/C=C/c2ccc3cccc([N+](=O)[O-])c3n2)ccc1OCC(=O)N(C)C	Marburg entry inh inconclusive, HCV inh inconclusive, HCMV inh -109.2, VACV Venus inh inconclusive, VACV mCherry inh inconclusive (no result: LASV entry inh)
CCc1ccc(-c2nc(CN3CCC(C(=O)N4CCN(c5ccccn5)CC4)CC3)c(C)o2)cc1	Marburg entry inh inconclusive, HCV inh 11µM, LASV entry inh inconclusive (no result: VACV Venus inh, VACV mCherry inh)
NC(=S)N=Nc1c(O)n(CCCl)c2ccc(Cl)cc12	Marburg entry inh inconclusive, HCV inh inconclusive, LASV entry inh inconclusive, VACV Venus inh inconclusive, VACV mCherry inh 2.24µM
CCOc1cc(NC(=S)NCCCOC)c(OCC)cc1NC(=O)c1cccs1	none
O=C(c1ccccc1)c1ccc(OCC(O)CN2CCN(Cc3ccccc3)CC2)cc1 (stereo not drawn)	Marburg entry inh 15µM, HCV inh inconclusive, LASV entry inh inconclusive (no result: VACV Venus inh, VACV mCherry inh)
